Inconclusive results are not listed. More than one record can exist for a structure, and the calls need not agree. The source made the active and inactive calls. Unless noted, the call rests on the fitted dose curve; in most records, active means well fitted curve in the direction sought with a large enough effect in the repeat runs; inconclusive means weak or mixed curves; inactive means no such curve, though single readings can be large; an effect the other way counts as inactive or inconclusive.
Tests used:
[1] = target: Retinoic acid receptor RXR-alpha (Homo sapiens) (UniProt P19793); assay: qHTS assay to identify small molecule agonists of the RXR signaling pathway (AID 1159527; calls by dose curve; further: nearly all actives have a fitted effect of over 35% in size)
Retinoic acid receptor RXR-alpha (Homo sapiens), sequence (P19793 whole entry, looked up): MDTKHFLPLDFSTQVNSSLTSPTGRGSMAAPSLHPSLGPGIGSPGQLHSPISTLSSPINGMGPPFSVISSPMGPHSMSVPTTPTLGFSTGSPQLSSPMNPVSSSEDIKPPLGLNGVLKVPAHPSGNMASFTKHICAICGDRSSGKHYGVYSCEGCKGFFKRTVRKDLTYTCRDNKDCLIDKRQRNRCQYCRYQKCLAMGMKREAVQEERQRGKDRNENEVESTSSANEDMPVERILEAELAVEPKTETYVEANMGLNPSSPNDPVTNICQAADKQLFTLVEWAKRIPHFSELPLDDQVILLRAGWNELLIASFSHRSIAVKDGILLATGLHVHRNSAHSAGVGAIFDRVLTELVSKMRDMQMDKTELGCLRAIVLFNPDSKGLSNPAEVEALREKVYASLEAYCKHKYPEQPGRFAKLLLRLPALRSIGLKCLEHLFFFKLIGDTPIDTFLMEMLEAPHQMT
How it was run: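 Beta-lactamase reporter assay, agonist format. Engineered HEK 293T line, charcoal-stripped FBS at 2%, overnight (16 hr) exposure, fluorescence at 460 and 530 nm after 405 nm excitation.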

[2] = qHTS assay to identify small molecule antagonists of the retinoid acid receptor (RAR) signaling pathway - cell viability counter screen (AID 1159551); further: nearly all actives have a fitted effect of over 35% in size
How it was run: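 ATP-based viability, C3RL4 cells, 6 h at 37 C with 1 uM final retinol co-added after compound; luminescence read 30 min post CellTiter-Glo, RT.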

[3] = qHTS assay to identify small molecule agonists of the RXR signaling pathway - cell viability counter screen (AID 1159529);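 further: HEK 293T cells carrying an RXR-alpha UAS beta-lactamase reporter; nearly all actives have a fitted effect of over 50% in size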
How it was run: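 Same-well viability check after the LiveBLAzer FRET read: CellTiter-Glo added, luminescence measured after 30 min at room temperature. Reporter HEK 293T cells had been treated with compounds for 16 hr following a 5 hr preincubation.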

[4] = qHTS assay to identify small molecule antagonists of the estrogen related receptor (ERR) signaling pathway - cell viability counter screen (AID 1224818);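 further: viability measured after 17.5 h of compound exposure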
How it was run: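 Quantitative high-throughput viability counter screen in ERR cells. Compounds (DMSO) incubated 17.5 h at 37 C; read-out was CellTiter-Fluor fluorescence.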

[5] = qHTS assay to identify small molecule antagonists of the estrogen related receptor signaling pathway with the pleiotropic PPARgamma coactivator (PGC) cell viability counter screen (AID 1224822)
Description: National Center for Advancing Translational Sciences [NCATS]
NIH Chemical Genomics Center [NCGC]
U.S. Environmental Protection Agency [EPA]
National Institutes of Environmental Health Sciences [NIEHS]
National Toxicology Program [NTP]
U.S. Food and Drug Administration [FDA]
Estrogen related receptors (ERRs), the first orphan nuclear receptors discovered, play an important role in the control of cellular energy metabolism. ERRs are required for high-energy production in response to the environmental challenges. The pleiotropic PPARgamma coactivator (PGC) is a major partner of ERR and a key regulator in energy homeostasis. Together they have been implicated in the etiology of metabolic disorders such as Type 2 diabetes and metabolic syndrome. ERR-alpha was also identified as an adverse marker for breast cancer progression; ERR-alpha-positive tumors have a poor prognosis. To screen and to identify environmental compounds that perturb the ERR and PGC/ERR signaling pathways could provide valuable information for potential therapeutic or preventive measures in the treatment of metabolic disease. To differentiate true PGC/ERR antagonists or agonist from cytotoxic substances, the assay is multiplexed with cell viability assay.
Tox21 Assay Protocol Summary:
The PGC/ERR cells were dispensed at 2,000 cells/5 ul/well in 1536-well white plates using a Multidrop dispenser. After the assay plates were incubated at a 37 C/5% CO2 incubator for 6 hours, 23 nL of compounds dissolved in DMSO, positive and negative controls or DMSO only was transferred to the assay plate by a pin tool. The plates were incubated at 37 C for 17.5 hours. 1 ul/well of CellTiter-Fluor reagent was added into the assay plates using a Flying Reagent Dispenser. After 30 min incubation at 37 C/5% CO2, the fluorescence intensity in the plates was measured using a ViewLux plate reader.

[6] = qHTS assay to identify small molecule antagonists of the retinoic acid receptor (RAR) signaling pathway (AID 1159552; further: nearly all actives have a fitted effect of over 50% in size)
How it was run: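 Readout: luciferase luminescence, 30 min post-reagent at RT. Setup: C3RL4 RARE reporter cells, compounds plus retinol 1 uM final, 6 hr incubation at 37 C and 5% CO2.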

[7] = qHTS assay to identify small molecule agonists of the retinoic acid receptor (RAR) signaling pathway (AID 1159553); conditions: C3RL4 RARE luciferase reporter, agonist, 6 h; further: potency means the concentration at half of the fitted maximal effect
How it was run: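 Quantitative high-throughput format: the Tox21 10K library was tested on C3RL4 RARE-luciferase cells for 6 hr at 37 C and 5% CO2, with luminescence measured after a 30 min room-temperature reagent step.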

[8] = activation: at 73.3 µM (top of the series) unless noted
On the % scale 0 is the no-effect control and ±100 the full control effect.

O=C(O)C(F)(F)C(F)(F)C(F)(F)C(F)(F)C(F)(F)C(F)(F)C(F)(F)F
inactive: Potency [1] | Potency [2]

CN(C)C(=O)Nc1ccc(Cl)cc1
inactive: Potency [1] | Potency [2]

CC(C)(c1cc(Cl)c(O)c(Cl)c1)c1cc(Cl)c(O)c(Cl)c1
inactive: Potency [1] | Potency [2]

COc1ccc(C(CN(C)C)C2(O)CCCCC2)cc1 (stereo unspecified)
inactive: Potency [1] | Potency [3] | Potency [2] | outcome [4] | Potency [5]

CCCCCCCCCCCOC(=O)c1ccccc1C(=O)OCCCCCCCCCCC
inactive: Potency [1] | Potency [3] | Potency [2] | Potency [6] | Potency [7, 8]

Nc1ccc(Cl)c(Cl)c1
inactive: Potency [1] | Potency [2]

CCN(CC)C(=O)SCc1ccc(Cl)cc1
inactive: Potency [1] | Potency [2] | Potency [6]

C=C(C)C(=O)OCC1CO1 (stereo unspecified)
inactive: Potency [1] | Potency [2] | Potency [6] | Potency [7, 8]

c1nc[nH]n1
inactive: Potency [1] | Potency [2]

CCCCC(CC)COC(=O)c1ccc(C(=O)OCC(CC)CCCC)c(C(=O)OCC(CC)CCCC)c1 (stereo unspecified)
inactive: Potency [1] | Potency [2] | Potency [6] | Potency [7, 8]

CCOP(=S)(OCC)O/N=C(\C#N)c1ccccc1
inactive: Potency [1] | Potency [3] | Potency [2] | Potency [6] | Potency [7, 8]

O=C1C=CC(=O)C=C1
inactive: Potency [1] | Potency [3] | Potency [2] | outcome [4] | Potency [5]

CCOC(=O)C(C)OC(=O)c1cc(Oc2ccc(C(F)(F)F)cc2Cl)ccc1[N+](=O)[O-] (stereo unspecified)
inactive: Potency [1] | Potency [2] | Potency [6] | Potency [7, 8]

N#CC(Br)Br
inactive: Potency [1] | Potency [3] | Potency [2] | Potency [6] | Potency [7, 8]

C1=Cc2cccc3cccc1c23
inactive: Potency [1] | Potency [3] | Potency [2] | Potency [6] | Potency [7, 8]

O=P(O)(O)CCCl
inactive: Potency [1] | Potency [2] | Potency [6] | Potency [7, 8]

Cc1ccccc1[N+](=O)[O-]
active: activation [7, 8] 0.464% [at 94.8 µM]
inactive: Potency [1] | Potency [3] | Potency [2] | Potency [6] | activation ([7]; at 73.3 µM (top of the series)) 1.75%

O=C(O)CC[N+](=O)[O-]
inactive: Potency [1] | Potency [3] | Potency [2] | Potency [6] | Potency [7, 8] | outcome [4] | Potency [5]

COP(=S)(OC)Oc1ccc([N+](=O)[O-])cc1
inactive: Potency [1] | Potency [2] | Potency [6] | Potency [7, 8]

CCC(C)c1cc([N+](=O)[O-])cc([N+](=O)[O-])c1O (stereo unspecified)
inactive: Potency [1] | Potency [3] | Potency [2] | Potency [6] | Potency [7, 8]

Nc1ccncc1
inactive: Potency [1] | Potency [3] | Potency [2] | outcome [4] | Potency [5]

CCCCOCCOP(=O)(OCCOCCCC)OCCOCCCC
inactive: Potency [1] | Potency [2] | Potency [6] | Potency [7, 8]

NC(=S)Nc1ccccc1
inactive: Potency [1] | Potency [2] | Potency [6] | Potency [7, 8]

CCCCNC(=O)n1c(NC(=O)OC)nc2ccccc21
active: Potency [7, 8] 13.6 µM
inactive: Potency [1] | Potency [2] | Potency [6]

COC(=O)c1sccc1S(=O)(=O)NC(=O)Nc1nc(C)nc(OC)n1
inactive: Potency [1] | Potency [2] | Potency [6] | Potency [7, 8]

c1ccc(N=Nc2ccccc2)cc1
inactive: Potency [1] | Potency [2] | Potency [6] | Potency [7, 8]

Nn1cnnc1
inactive: Potency [1] | Potency [2] | Potency [6] | Potency [7, 8]

COP(=S)(OC)Oc1cc(Cl)c(Cl)cc1Cl
inactive: Potency [1] | Potency [3] | Potency [2] | Potency [6] | Potency [7, 8]

c1ccc(NNc2ccccc2)cc1
inactive: Potency [1] | Potency [2] | Potency [6]

COc1ccc(C=O)cc1
inactive: Potency [1] | Potency [2]

CNC(=O)N(C)c1nnc(C(C)(C)C)s1
inactive: Potency [1] | Potency [3] | Potency [2] | Potency [6] | Potency [7, 8]

CCOc1cc(Oc2ccc(C(F)(F)F)cc2Cl)ccc1[N+](=O)[O-]
inactive: Potency [1] | Potency [2] | Potency [6] | Potency [7, 8]

Clc1nc(Cl)nc(Cl)n1
inactive: Potency [1] | Potency [2]

Source: PubChem BioAssay (Tox21)
